Laboratory results published in PubChem BioAssay (EPA / NIEHS).
Activity calls are given as the source filed them. Rule for the calls: active = hit-call score of the fitted dose curve at least 0.9, where 1 is the maximum; inactive = score below 0.9.

How the values were obtained:
[1] = BSK_KF3CT_SRB: Viability Assessment in the BioMAP Diversity Plus: KF3CT Assay (AID 2283069); conditions: primary human keratinocytes with fibroblasts;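 note: total protein by sulforhodamine B staining as a cytotoxicity measure; read 24 h after compound addition; fitted for both signal gain and loss against DMSO baseline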
Method in brief: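 Keratinocytes co-cultured with foreskin fibroblasts (human primary); chemical added, 24 h; fix 10% TCA, stain 0.1% SRB, A560. Bidirectional fit vs DMSO.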

[2] = read-out: Interleukin-1 alpha (IL1a), IL1A (gene 3552); test: BSK_KF3CT_IL1a: BioMAP Diversity Plus: KF3CT Assay for Interleukin-1 alpha (IL1a) Biomarker Activity (AID 2283070); conditions: primary human keratinocytes with fibroblasts; actives raise or lower the signal
Method in brief: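 Chemicals were dosed onto co-cultured human keratinocytes and foreskin fibroblasts, IL-1a was quantified by ELISA at 24 h, and activity was fitted in both directions relative to DMSO controls.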

[3] = read-out: TIMP metallopeptidase inhibitor 2 (TIMP2), TIMP2 (gene 7077); test: BSK_KF3CT_TIMP2: BioMAP Diversity Plus: KF3CT Assay for TIMP metallopeptidase inhibitor 2 (TIMP2) Biomarker Activity (AID 2283071); conditions: primary human keratinocytes with fibroblasts; actives raise or lower the signal
Method in brief: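 Co-culture of human primary keratinocytes and foreskin fibroblasts, measured 24 h after chemical dosing. TIMP-2 quantified by ELISA and fitted in both directions relative to DMSO. Cytotoxicity checked in parallel cultures by SRB total-protein staining.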

[4] = read-out: Transforming growth factor beta 1 (TGFb1), TGFB1 (gene 7040); test: BSK_KF3CT_TGFb1: BioMAP Diversity Plus: KF3CT Assay for Transforming growth factor beta 1 (TGFb1) Biomarker Activity (AID 2283072); conditions: primary human keratinocytes with fibroblasts; actives raise or lower the signal
Method in brief: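 Human keratinocyte/foreskin fibroblast co-culture; TGF-b1 measured by ELISA 24 h after dosing, fitted bidirectionally versus DMSO. Cytotoxicity checked in parallel cultures by total protein (SRB staining, 560 nm).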

[5] = read-out: C-C motif chemokine 2 (Homo sapiens) (UniProt P13500); test: BSK_KF3CT_MCP1: BioMAP Diversity Plus: KF3CT Assay for Monocyte Chemoattractant Protein 1 (MCP1/CCL2) Biomarker Activity (AID 2283073); conditions: primary human keratinocytes with fibroblasts; actives raise or lower the signal
Method in brief: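 Biomarker MCP-1 is measured by ELISA in primary human keratinocytes co-cultured with foreskin fibroblasts, 24 h after chemical treatment; DMSO serves as the negative control and activity baseline.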

[6] = read-out: Matrix Metallopeptidase 9 (MMP9), MMP9 (gene 4318); test: BSK_KF3CT_MMP9: BioMAP Diversity Plus: KF3CT Assay for Matrix Metallopeptidase 9 (MMP9) Biomarker Activity (AID 2283074); conditions: primary human keratinocytes with fibroblasts; actives raise or lower the signal;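 for AC50: MMP9 protein level quantified by ELISA in the co-culture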
Method in brief: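 Human keratinocyte/foreskin fibroblast co-culture; compound added; 24 h; MMP-9 by ELISA; bidirectional fit vs DMSO baseline.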

[7] = read-out: urokinase plasminogen activator (uPA), PLAU (gene 5328); test: BSK_KF3CT_uPA: BioMAP Diversity Plus: KF3CT Assay for urokinase plasminogen activator (uPA) Biomarker Activity (AID 2283075); conditions: primary human keratinocytes with fibroblasts; actives raise or lower the signal
Method in brief: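 ELISA readout of uPA, analyzed for signal gain or loss relative to DMSO, from a human primary keratinocyte–foreskin fibroblast co-culture measured 24 h after chemical treatment.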

CD40, CD40 (gene 958) = test: BSK_LPS_CD40: BioMAP Diversity Plus: LPS Assay for CD40 Biomarker Activity (AID 2283076); conditions: primary human HUVEC with PBMC; actives raise or lower the signal
Method in brief: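 Using a multiplexed primary human co-culture (umbilical vein endothelium plus PBMC), CD40 was read by ELISA 24 h after dosing, with cytotoxicity tracked by sulforhodamine B staining of parallel cultures and activity fitted bidirectionally versus DMSO.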

[8] = read-out: E-selectin (Homo sapiens) (UniProt P16581); test: BSK_LPS_Eselectin: BioMAP Diversity Plus: LPS Assay for Eselectin Biomarker Activity (AID 2283077); conditions: primary human HUVEC with PBMC; actives raise or lower the signal
Method in brief: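 Dose chemical onto LPS-driven HUVEC/PBMC co-culture; after 24 h, run ELISA for E-selectin; fit up- and down-going responses relative to DMSO control.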

[9] = read-out: Interleukin-8 (IL8), CXCL8 (gene 3576); test: BSK_LPS_IL8: BioMAP Diversity Plus: LPS Assay for Interleukin-8 (IL8) Biomarker Activity (AID 2283078); conditions: primary human HUVEC with PBMC; actives raise or lower the signal
Method in brief: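 In this LPS system, chemical-treated human umbilical vein endothelium/PBMC co-cultures were harvested at 24 h for IL-8 ELISA.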

Measured: AC50

E-selectin (Homo sapiens), sequence (P16581 whole entry, looked up): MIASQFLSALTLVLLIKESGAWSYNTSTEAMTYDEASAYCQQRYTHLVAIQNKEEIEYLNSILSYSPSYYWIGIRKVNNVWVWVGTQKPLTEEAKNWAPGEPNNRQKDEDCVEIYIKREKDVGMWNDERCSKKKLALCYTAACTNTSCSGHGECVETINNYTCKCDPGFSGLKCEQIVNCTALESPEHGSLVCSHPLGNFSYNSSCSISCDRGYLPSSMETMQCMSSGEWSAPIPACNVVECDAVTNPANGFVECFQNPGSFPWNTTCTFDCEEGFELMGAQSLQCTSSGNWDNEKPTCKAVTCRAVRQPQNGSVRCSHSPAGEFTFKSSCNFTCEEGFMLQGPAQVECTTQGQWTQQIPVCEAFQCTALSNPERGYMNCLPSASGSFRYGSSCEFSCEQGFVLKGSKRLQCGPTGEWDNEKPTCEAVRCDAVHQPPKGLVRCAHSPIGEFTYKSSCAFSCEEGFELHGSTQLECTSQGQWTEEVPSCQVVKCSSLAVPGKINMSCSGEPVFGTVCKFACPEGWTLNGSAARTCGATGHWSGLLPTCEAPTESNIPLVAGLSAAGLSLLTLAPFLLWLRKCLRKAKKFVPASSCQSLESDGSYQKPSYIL

CSc1nnc(C(C)(C)C)c(=O)n1N
inactive: [1] | [2] | [3] | [4] | [5] | [6] | [7] | CD40, CD40 (gene 958) | [8] | [9]

CSc1nc(NC(C)C)nc(NC(C)C)n1
inactive: [1] | [2] | [3] | [4] | [5] | [6] | [7] | CD40, CD40 (gene 958) | [8] | [9]

CCc1cnc(C2=NC(C)(C(C)C)C(=O)N2)c(C(=O)O)c1 (stereo not given)
inactive: [1] | [2] | [3] | [4] | [5] | [6] | [7] | CD40, CD40 (gene 958) | [8] | [9]

Nc1c(Cl)cc([N+](=O)[O-])cc1Cl
inactive: [1] | [2] | [3] | [4] | [5] | [6] | [7] | CD40, CD40 (gene 958) | [8] | [9]

CCOP(=O)(SC(C)CC)N1CCSC1=O (stereo not given)
inactive: [1] | [2] | [3] | [4] | [5] | [6] | [7] | CD40, CD40 (gene 958) | [8] | [9]

N#CSCSC#N
active: [1] 4.78 µM | [2] 8.09 µM | [3] 5.72 µM | [4] 5.17 µM | [5] 5.31 µM | [6] 6.04 µM | [7] 6.91 µM | CD40, CD40 (gene 958) 5.33 µM | [8] 6.28 µM | [9] 5.94 µM

CCCOc1nn(C(=O)NS(=O)(=O)c2ccccc2C(=O)OC)c(=O)n1C
inactive: [1] | [2] | [3] | [4] | [5] | [7] | CD40, CD40 (gene 958) | [8]
active: [6] 0.103 µM | [9] 0.907 µM

O=c1ccc(=O)[nH][nH]1
inactive: [1] | [2] | [3] | [4] | [5] | [6] | [7] | CD40, CD40 (gene 958) | [8] | [9]

CCCCN(CC)c1c([N+](=O)[O-])cc(C(F)(F)F)cc1[N+](=O)[O-]
inactive: [1] | [2] | [3] | [4] | [5] | [7] | [9]
active: [6] 22.1 µM | CD40, CD40 (gene 958) 34.2 µM | [8] 20 µM

COP(=O)(NC(C)=O)SC (stereo not given)
inactive: [1] | [2] | [3] | [4] | [5] | [6] | [7] | CD40, CD40 (gene 958) | [8] | [9]

CNC(=O)Oc1cccc2c1OC(C)(C)O2
active: CD40, CD40 (gene 958) 13.6 µM | [8] 20 µM | [9] 25.2 µM
inactive: [1] | [2] | [3] | [4] | [5] | [6] | [7]

C[Si](Cn1cncn1)(c1ccc(F)cc1)c1ccc(F)cc1
inactive: [1] | [2] | [3] | [4] | [5] | [6] | [7] | CD40, CD40 (gene 958) | [9]
active: [8] 15 µM

CSC1=N[C@@](C)(c2ccccc2)C(=O)N1Nc1ccccc1
inactive: [1] | [2] | [3] | [4] | [5] | [7] | CD40, CD40 (gene 958)
active: [6] 29.9 µM | [8] 10.6 µM | [9] 1.7 µM

CCOP(=O)(NC(C)C)Oc1ccc(SC)c(C)c1 (stereo not given)
inactive: [1] | [2] | [3] | [4] | [5] | [6] | [7] | CD40, CD40 (gene 958) | [8] | [9]

C#CCC1=C(C)C(OC(=O)C2C(C=C(C)C)C2(C)C)CC1=O (stereo not given)
active: [1] 22.3 µM | CD40, CD40 (gene 958) 20 µM | [8] 28.4 µM | [9] 26.7 µM
inactive: [2] | [3] | [4] | [5] | [6] | [7]

CCOP(=S)(OCC)OC(Cl)C(Cl)(Cl)Cl (stereo not given)
active: [1] 26.7 µM
inactive: [2] | [3] | [4] | [5] | [6] | [7] | CD40, CD40 (gene 958) | [8] | [9]

C=C(C)[C@H]1Cc2c(ccc3c2O[C@@H]2COc4cc(OC)c(OC)cc4[C@@H]2C3=O)O1
inactive: [2] | [3] | [4] | [5] | [7] | [9]
active: [1] 3.97 µM | [6] 16.7 µM | CD40, CD40 (gene 958) 6.01 µM | [8] 20 µM

FC(F)C(F)(F)OCC(Cn1cncn1)c1ccc(Cl)cc1Cl (stereo not given)
active: CD40, CD40 (gene 958) 17.1 µM
inactive: [1] | [2] | [3] | [4] | [5] | [6] | [7] | [8] | [9]
